PI5P4K alpha inh = PI5P4K alpha (human) kinase inhibition; P48426; PI5P4Kalpha enzyme, ADP-Glo luminescence, 60 min; active compounds read low; max response, %; 330,000 tested, 1.2% active; AID 652105; active means max response of -50% or lower; inconclusive means between -30% and -50%; inactive means -30% or higher; further: value at the top dose of about 77 µM
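Quantitative HTS of the MLSMR library against PI5P4Kalpha with substrate. ATP added last at 5 microM final; room temperature, 60 minutes. Remaining ATP depleted, ADP converted and read as luminescence.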
PLK1 PBD inh = blocks phosphopeptide binding to human PLK1 polo-box domain; Plk1 PBD binding of FITC phosphopeptide, fluorescence polarization; Potency, µM, actives largely listed as inhibitors; AID 720504; 360,000 tested, 2.8% active; P53350; further: series mostly up to about 57 µM; nearly all actives have a fitted effect of over 65% in size
WRN helicase inh-1 = blocks human WRN helicase. WRN helicase unwinding, fluorescent forked duplex, kinetic. Potency, µM (top dose mostly 114 µM), usual class: inhibitors. 360,000 tested, 0.46% active. AID 651768; further: nearly all actives have a fitted effect of over 55% in size
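Enzyme (20 nM final) and test compound sit together 15 min at room temperature before substrate addition. Substrate is a single-forked duplex oligonucleotide (100 nM) labelled with fluorophore and quencher, with 2 mM ATP; helicase unwinding raises red fluorescence, read kinetically.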
USP1-UAF1 inh = inhibitors of human USP1/UAF1 deubiquitinase | recombinant USP1/UAF1, Ub-Rhodamine cleavage fluorescence | Potency, µM (top dose mostly 57.1 µM), usual class: inhibitors | 390,000 tested, 0.23% active | AID 743255; further: nearly all actives have a fitted effect of over 60% in size
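USP1/UAF1 complex (1 nM) preincubated 15 min at room temperature with compound, then Ub-Rho substrate (150 nM final) added. Kinetic fluorescence at 480/540 nm over 6 reads at 60 s intervals; 50 mM HEPES pH 7.8, 0.5 mM EDTA, 0.1 mg/ml BSA, 1 mM TCEP, 0.01% Tween-20.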
USP2a inh = inhibitors of human ubiquitin-specific protease USP2a; O75604; USP2 core, Ub-CHOP2 coupled fluorogenic reporter, 485/531; Potency, µM (top dose mostly 38.3 µM), actives largely listed as inhibitors; 330,000 tested, 0.01% active; AID 463254
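USP2 core (10nM final) preincubated 30min RT with compound in 20mM Tris-HCl pH 8.0, 2mM CaCl2, 2mM beta-mercaptoethanol, 0.05% CHAPS; 25nM Ub-CHOP2 plus 25nM reporter substrate added, fluorescence (Ex485/Em531) read after 60min.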
WRN helicase inh-2 = WRN helicase inhibition, cherry-pick retest; shares compounds with WRN helicase inh-1; 610 tested, 63% active; Potency, µM (series often up to 57.1 µM), actives largely listed as inhibitors; WRN helicase DNA unwinding, fluorescence kinetic; further: nearly all actives have a fitted effect of over 65% in size
TO DNA binding = DNA binding via thiazole orange displacement | shares compounds with WRN helicase inh-1 | thiazole orange DNA binding displacement, fluorescence | Potency, µM (series often up to 57.1 µM), usual class: inhibitors | 610 tested, 10% active | AID 720499;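 further: drop in dye fluorescence marks compound binding to DNA; nearly all actives have a fitted effect of over 60% in size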
BLM helicase inh = blocks human BLM helicase in WRN counterscreen | Potency, µM (top dose mostly 57.1 µM), most hits filed as inhibitors | 610 tested, 60% active | shares compounds with WRN helicase inh-1 | Recombinant BLM helicase DNA unwinding, red fluorescence; further: nearly all actives have a fitted effect of over 60% in size
Of the large screens only hits and unclear results are named; the others gave an inactive call (follow-up assays come after a bar, where shown). A selection: hits, their analogues and other compounds. The true share with any hit is near 3.3%. Unless noted, the call rests on the fitted dose curve; in most records, active means well fitted curve in the direction sought with a large enough effect; inconclusive means small, poorly fitted or top-dose-only effect, or another doubt; inactive means no such curve, though single readings can be large; an effect the other way counts as inactive or inconclusive.

CCOC(=O)C1=C(C)N(Cc2ccccc2)C(=O)NC1c1ccccc1OS(=O)(=O)c1ccccc1[N+](=O)[O-] (stereo unspecified)	none (no result: USP2a inh)
CCOc1cc(/C=C2\C(=O)ON=C2C)ccc1OCc1ccccc1	PLK1 PBD inh 1.5µM, WRN helicase inh-1 inconclusive | WRN helicase inh-2 inconclusive | TO DNA binding inactive | BLM helicase inh inactive
CC1(C)CC(=O)C(C(C2=C(O)CC(C)(C)CC2=O)c2ccc(O)c([N+](=O)[O-])c2)=C(O)C1	PI5P4K alpha inh -67.9, PLK1 PBD inh 4.74µM, WRN helicase inh-1 inconclusive | WRN helicase inh-2 21.5µM | TO DNA binding inconclusive | BLM helicase inh inactive
Cc1ccc2c(c1)c1c(c(=O)n(-c3ccccc3C)c(=O)n1Cc1cccc(F)c1)n2C	none (no result: PI5P4K alpha inh, PLK1 PBD inh, WRN helicase inh-1, USP2a inh)
CC(C)CC(=O)OCc1cc(=O)n2nc(C3CCCCC3)sc2n1	none (no result: PI5P4K alpha inh, PLK1 PBD inh, WRN helicase inh-1, USP2a inh)
CC(NC(=O)c1cccc(NC(=O)c2nsc3ccccc23)c1)c1ccccc1 (stereo unspecified)	none (no result: PI5P4K alpha inh, PLK1 PBD inh, WRN helicase inh-1, USP2a inh)
COc1cccc(CNc2nc(NCC3CC3)nc3ccsc23)c1	none (no result: USP1-UAF1 inh, USP2a inh)
Cc1ccc(NC(=O)c2ccc(F)c(S(=O)(=O)NCCc3ccccc3)c2)cc1F	none (no result: PI5P4K alpha inh, PLK1 PBD inh, WRN helicase inh-1, USP2a inh)
CN(C)CCNc1ccc(CO)c2sc3ccc(O)cc3c(=O)c12	WRN helicase inh-1 inconclusive (no result: USP2a inh) | WRN helicase inh-2 24.1µM | TO DNA binding 21.5µM | BLM helicase inh inconclusive
Cc1cccc(NS(=O)(=O)c2c(C)nc3scc(C)n3c2=O)c1	none
O=C(N/N=C/c1ccc(O)c(O)c1)N/N=C/c1ccc(O)c(O)c1	PI5P4K alpha inh -69.2, WRN helicase inh-1 3.98µM | WRN helicase inh-2 0.961µM | TO DNA binding inconclusive | BLM helicase inh 1.08µM
CCCN1C(C(=O)c2ccccc2)=C(OC(=O)COc2ccc(C)cc2)c2ccccc2S1(=O)=O	none (no result: PI5P4K alpha inh, PLK1 PBD inh, WRN helicase inh-1, USP2a inh)
CCC[n+]1c2ccccc2cc2ccccc21	PLK1 PBD inh 1.06µM, WRN helicase inh-1 inconclusive, USP1-UAF1 inh inconclusive | WRN helicase inh-2 3.04µM | TO DNA binding 1.71µM | BLM helicase inh 7.64µM
COc1ccc2nc(C)cc(SCC(=O)N/N=C/c3ccc(O)c(O)c3)c2c1	WRN helicase inh-1 14.1µM | WRN helicase inh-2 4.82µM | TO DNA binding inconclusive | BLM helicase inh 6.07µM
COc1cc(/C=C2\SC(=S)N(NC(=O)c3cccc(O)c3)C2=O)ccc1O	WRN helicase inh-1 31.6µM | WRN helicase inh-2 21.5µM | TO DNA binding 3.83µM | BLM helicase inh 21.5µM
C#CCOc1ccc(/C=C2/C(=O)ON=C2C)cc1Br	PLK1 PBD inh 1.68µM, WRN helicase inh-1 inconclusive | WRN helicase inh-2 inactive | TO DNA binding inactive | BLM helicase inh inconclusive
CCOc1ccccc1CNC(=O)c1cnc2sc(N(CC)CC)nn2c1=O	none (no result: PI5P4K alpha inh, PLK1 PBD inh, WRN helicase inh-1, USP2a inh)
COc1ccc2c(c1)cc1c(=O)n(CC(=O)NC3CCCCC3)nc(C)n12	none (no result: PI5P4K alpha inh, PLK1 PBD inh, WRN helicase inh-1, USP2a inh)
C/C(=N/NS(=O)(=O)c1cc(C)ccc1C)c1ccc2c(c1)OCO2	none
COc1ccc(/C=C2/C(=O)ON=C2C)cc1Cl	PLK1 PBD inh 2.12µM, WRN helicase inh-1 inconclusive | WRN helicase inh-2 inactive | TO DNA binding inactive | BLM helicase inh inactive
CCOC(=O)c1sc(NC(=O)C2CCCO2)c(C(=O)OCC)c1C (stereo unspecified)	none (no result: PI5P4K alpha inh, PLK1 PBD inh, WRN helicase inh-1, USP1-UAF1 inh)
O=c1cc(-c2ccc(O)cc2)oc2c1ccc1ccccc12	none
CCN1CCN(c2oc(-c3ccc(COc4ccc(C)cc4)o3)nc2C#N)CC1	none (no result: PI5P4K alpha inh, PLK1 PBD inh, WRN helicase inh-1, USP2a inh)
COc1cccc2c(SCC(=O)N/N=C/c3ccc(O)c(O)c3)cc(C)nc12	WRN helicase inh-1 20µM | WRN helicase inh-2 4.82µM | TO DNA binding inconclusive | BLM helicase inh 4.82µM
COc1ccccc1NC(=O)Cn1c(=O)n(Cc2cccs2)c(=O)c2cccnc21	none (no result: PI5P4K alpha inh, PLK1 PBD inh, WRN helicase inh-1, USP2a inh)
COc1ccc2cc3cc(C(=O)Nc4ccccc4C)oc3nc2c1	none (no result: PI5P4K alpha inh, PLK1 PBD inh, WRN helicase inh-1, USP2a inh)
